This is an account of results in PubChem BioAssay.

Each structure is given as a SMILES string. Active and inactive are the calls of the source. Unless noted, how the calls were made is not given here.

Assay [1] can be described thus: resazurin metabolic signal in HepG2 cells – cell-based, resazurin fluorescence, 24 h, PK04 Diversity Set, profiling panel (AID 1172). Further: test concentration not given here. Particulars: HepG2 viability, higher = more signal. In general terms: Resazurin is reduced to fluorescent resorufin, in cell work by metabolically active cells.
A short description of assay [2]: budding yeast growth changes without added modifier – OD600, strain BY4716, 24 h, basal condition, primary screen (AID 1173). Particulars: S. cerevisiae BY4716 growth, OD600, 24 h; higher = more signal, called active from +8 up or from −8 down.
A short description of assay [3]: viability profiling in MM1S myeloma cells – cell-based, resazurin fluorescence, basal, 24 h, PK04 Diversity Set, profiling panel (AID 1174).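 Further: MM1S multiple myeloma cell line; test concentration not given here.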 The conditions noted are these: higher = more signal, called active from +8 up or from −8 down.
In assay [4] the target is Dihydroorotate dehydrogenase (quinone), mitochondrial (Plasmodium falciparum (isolate 3D7)) (UniProt Q08210). Description: inhibition of P. falciparum DHODH – biochemical, C-terminal His tag, absorbance 600 nm, primary screen (AID 1175).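 Further: recombinant parasite enzyme with a five histidine tag at its C terminus; test concentration not given here.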 Particulars: PfDHODH enzyme, DCIP absorbance 600 nm; higher = more signal, called active from +8 up or from −8 down.
The nature of assay [5]: inhibition of PAO1 biofilm formation – strain PAO1, LB-PBS medium, absorbance 600 nm, primary screen (AID 1176). Further: test concentration not given here. Particulars: P. aeruginosa PAO1 growth/biofilm, A600, 12 h; higher = more signal.
Assay [6] in a line: growth modulation of vineyard yeast isolate – strain RM11-1a, OD600, basal, 24 h, primary screen (AID 1177).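 Further: cultures grown under basal conditions with no added stressor; test concentration not given here.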 The conditions noted are these: S. cerevisiae RM11-1a growth, OD600, 24 h; higher = more signal, called active from +8 up or from −8 down.
The nature of assay [7]: growth of efflux-deficient E. coli DRC39 – strain DRC39, OD650, 24 h, E. coli filamentation inducers, primary screen (AID 1178).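 Further: growth measured as culture turbidity by optical density at 650 nm; test concentration not given here.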 The conditions noted are these: E. coli DRC39 acrAB, higher = more signal, called active from +8 up or from −8 down.
Assay [8] in a line: growth of efflux-deficient E. coli DRC39 – strain DRC39, OD650, 48 h, E. coli filamentation inducers, primary screen (AID 1179).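 Further: screen aims at cell division blockers that make cells filament.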 The conditions noted are these: E. coli DRC39 delta-acrAB growth, higher = more signal, called active from +8 up or from −8 down.
The nature of assay [9]: viability profiling in RPMI8226 myeloma cells – cell-based, resazurin fluorescence, basal, 24 h, PK04 Diversity Set, profiling panel (AID 1180).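 Further: RPMI8826 multiple myeloma cell line at 5000 cells per well; test concentration not given here.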 Particulars: higher = more signal.
Assay [10] has as its target E3 ubiquitin-protein ligase XIAP (Homo sapiens) (UniProt P98170). Description: small molecules binding XIAP protein – biophysical, small-molecule microarray, fluorescence 635 nm, primary screen (AID 1181).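 Further: score merges 667 nm emission and signal to noise over triplicate slides.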 Particulars: higher = more signal.

Sequence of Dihydroorotate dehydrogenase (quinone), mitochondrial (Plasmodium falciparum (isolate 3D7)) (Q08210 whole entry, looked up): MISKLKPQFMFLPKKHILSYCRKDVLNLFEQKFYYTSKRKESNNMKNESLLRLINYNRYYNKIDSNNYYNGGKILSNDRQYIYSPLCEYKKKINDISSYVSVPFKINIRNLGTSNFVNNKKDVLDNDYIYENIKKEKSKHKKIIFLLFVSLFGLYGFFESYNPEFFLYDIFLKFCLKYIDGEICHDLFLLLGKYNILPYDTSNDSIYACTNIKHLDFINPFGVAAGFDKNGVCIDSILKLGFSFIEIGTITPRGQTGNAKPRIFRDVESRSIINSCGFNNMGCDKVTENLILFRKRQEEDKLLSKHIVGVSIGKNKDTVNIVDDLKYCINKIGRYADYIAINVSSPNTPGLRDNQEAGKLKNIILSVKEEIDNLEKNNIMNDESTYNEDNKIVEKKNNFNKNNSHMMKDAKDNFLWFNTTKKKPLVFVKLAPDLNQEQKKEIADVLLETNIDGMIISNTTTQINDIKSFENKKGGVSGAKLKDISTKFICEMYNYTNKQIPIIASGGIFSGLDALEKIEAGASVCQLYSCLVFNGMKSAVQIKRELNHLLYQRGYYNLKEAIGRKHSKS
Sequence of E3 ubiquitin-protein ligase XIAP (Homo sapiens) (P98170 whole entry, looked up): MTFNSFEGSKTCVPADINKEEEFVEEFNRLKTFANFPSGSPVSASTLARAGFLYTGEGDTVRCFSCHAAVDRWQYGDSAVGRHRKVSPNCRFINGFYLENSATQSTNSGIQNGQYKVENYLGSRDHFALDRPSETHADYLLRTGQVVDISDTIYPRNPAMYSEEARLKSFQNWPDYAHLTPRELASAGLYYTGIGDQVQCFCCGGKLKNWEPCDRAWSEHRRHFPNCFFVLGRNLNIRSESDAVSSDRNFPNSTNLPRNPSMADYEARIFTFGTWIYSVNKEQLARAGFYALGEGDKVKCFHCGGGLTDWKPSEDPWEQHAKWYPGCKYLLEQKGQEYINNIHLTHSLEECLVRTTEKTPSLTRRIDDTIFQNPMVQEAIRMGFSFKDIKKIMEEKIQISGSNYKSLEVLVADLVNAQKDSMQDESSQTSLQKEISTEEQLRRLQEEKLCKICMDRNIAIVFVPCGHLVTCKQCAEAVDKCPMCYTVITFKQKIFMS

Take `COC(=O)c1ccc(OC)c(/C=C\CC(CCc2ccccc2)OC(C)=O)c1` (stereo not given): the z-score is -0.928 in assay [1]; -0.527 (inactive) in [2]; -0.0834 (inactive) in assay [3]; -0.131 (inactive) in assay [5]; -0.424 (inactive) in assay [6]; 0.0214 (inactive) in assay [7]. For the same compound, the z-score in assay [8] was -0.238 (inactive); in assay [9], 0.271. Further, the results for the composite z-score in [4] and in [10] were -0.162 (inactive) and -0.253, respectively.
With `COCCOC(=O)N1C(=O)[C@@]2(c3ccccc31)[C@H](c1ccccc1OCCO)N1[C@H](c3ccccc3)[C@H](c3ccccc3)OC(=O)[C@H]1[C@@H]2C(=O)N1CCc2cc(OC)c(OC)cc2C1`, the z-score in assay [1] is -0.413; in assay [2], 1.99 (inactive); in [3], 0.181 (inactive); in assay [5], 1.96 (inactive); in [6], 3.06 (inactive); in [7], -1.29 (inactive). Moreover, the z-score in [8] was -1.3 (inactive); in assay [9], 0.186. In addition, the composite z-score is 0.301 (inactive) in [4] and -0.146 in assay [10].
As for `O=C1N(CCS(=O)(=O)c2ccccc2)Cc2ccccc2C[C@@]12COC(c1ccc(OCCCO)cc1)=N2`, the z-score was 0.0549 in [1]; 1.58 (inactive) in [2]; -5.12 (inactive) in [3]; 0.0379 (inactive) in [5]; 2.14 (inactive) in assay [6]; 0.862 (inactive) in [7]. Also, the z-score in [8] is -0.691 (inactive); in assay [9], -3.43. The composite z-score in assay [4] is -0.211 (inactive); in assay [10], 0.167.
Take `O=C1O[C@H](c2ccccc2)[C@H](c2ccccc2)N2[C@H]1[C@@H](C(=O)N1CCN(c3ncccn3)CC1)[C@]1(C(=O)Nc3ccc(C#CCCO)cc31)[C@H]2c1ccc(OCCO)cc1`: the z-score in assay [1] was 0.956; in [2], 1.01 (inactive); in assay [3] it was -0.901 (inactive); in [5], 3.36 (inactive); in assay [6] it was 1.2 (inactive); in assay [7], 0.275 (inactive). Further, the z-score in assay [8] is -0.432 (inactive); in assay [9] it was 0.747. For the same compound, the composite z-score was -0.692 (inactive) in assay [4] and 0.256 in [10].
Consider `COc1cc(C(O)C2C=CC3C(=O)NC(=O)C3N2Nc2ccc(Cl)cc2Cl)cc(OC)c1OC` (stereo not given), for which the z-score in assay [1] is -0.925; in [2], -12.7 (active); in [3], -0.679 (inactive); in [5], 0.683 (inactive); in assay [6], 0.1 (inactive); in [7], -0.305 (inactive). In addition, the z-score was -0.425 (inactive) in assay [8] and -0.933 in assay [9]. The composite z-score is 0.0871 (inactive) in assay [4] and 0.0454 in [10].
As to `O=C1CSC(c2cccc([N+](=O)[O-])c2)N1c1ccccc1` (stereo not given), the z-score was 0.0598 in assay [1]; 0.483 (inactive) in assay [2]; -0.0906 (inactive) in assay [3]; 0.199 (inactive) in assay [5]; 0.468 (inactive) in assay [6]; 0.869 (inactive) in assay [7]. For the same compound, the z-score was 0.869 (inactive) in assay [8] and 0.407 in [9]. Also, the figures for the composite z-score in [4] and in assay [10] were -0.861 (inactive) and -0.0056, respectively.
In the case of `CCOC(=O)C[C@H]1[C@H](OC(=O)c2ccc(C(=O)c3ccccc3)cc2)[C@@H](NC(=O)C2CCCCC2)c2cc(OCCCO)ccc2N1C(=O)Cc1ccc(OC)cc1`, the z-score in assay [1] is -0.531; in [2] it was -0.741 (inactive); in assay [3] it was -0.28 (inactive); in [5] it was -0.346 (inactive); in assay [6], -0.0363 (inactive); in [7] it was -0.29 (inactive). The z-score in assay [8] is 0.162 (inactive); in [9] it was -0.353. Further, the composite z-score in assay [4] was -0.085 (inactive); in assay [10], -0.141.
For `CC(C)CN1C(=O)[C@@]2(Cc3ccccc31)c1ccccc1C(=O)N(Cc1ccccc1)[C@H]2c1ccc(CO)cc1`, the z-score in assay [1] was -0.436; in assay [2] it was 0.145 (inactive); in assay [3], -0.765 (inactive); in [5], 0.745 (inactive); in [6], -0.286 (inactive); in [7], 0.109 (inactive). Moreover, the z-score in assay [8] is -0.663 (inactive); in assay [9] it was -0.904. Also, the composite z-score in assay [4] is -2.4 (inactive); in assay [10], -0.25.
On to `O=C1O[C@H](c2ccccc2)[C@H](c2ccccc2)N2[C@H]1[C@@H](C(=O)N1CCN(c3ncccn3)CC1)[C@]1(C(=O)Nc3ccc(C#CCCO)cc31)[C@H]2c1ccccc1OCCO`, for which the z-score in assay [1] was -0.141; in assay [2], 0.687 (inactive); in assay [3] it was -0.31 (inactive); in [5] it was 1.34 (inactive); in [6], 1.91 (inactive); in [7] it was 0.156 (inactive). Besides, the z-score in assay [8] was 0.614 (inactive); in assay [9], -1.36. Further, the results for the composite z-score in [4] and in assay [10] were -0.49 (inactive) and -0.16, respectively.
As to `CC(C)C[C@@H]1NC(=O)[C@@]23C(=O)N[C@@H](Cc4ccccc4)C2[C@H](C)[C@@]2(C)O[C@H]2C3/C=C/C/C=C\CNC(=O)[C@@H]2CCCN2C1=O` (stereo not given in full), the z-score is -0.462 in assay [1]; -0.47 (inactive) in assay [2]; 0.17 (inactive) in [3]; 0.577 (inactive) in assay [5]; -0.0014 (inactive) in assay [6]; -0.536 (inactive) in assay [7]. Besides, the z-score in assay [8] is -0.146 (inactive); in assay [9] it was -0.39. Further, the figures for the composite z-score in [4] and in [10] were -0.487 (inactive) and -0.207, respectively.
On to `CC(C)(C)OC(=O)CC[C@]1(C(=O)O)COC(c2ccc(OCCCO)cc2)=N1`, for which the z-score in assay [1] is 0.265; in assay [2] it was 0.167 (inactive); in assay [3] it was -0.249 (inactive); in assay [5], -0.596 (inactive); in assay [6] it was 0.433 (inactive); in [7] it was -0.341 (inactive). Moreover, the z-score in assay [8] is -0.447 (inactive); in assay [9] it was -0.0624. For the same compound, the composite z-score in assay [4] is -0.055 (inactive); in assay [10], -0.118.
For `COc1ccc(CCNC(=O)[C@@H]2c3ccccc3C(=O)N(Cc3ccccc3)[C@H]2c2ccc(CO)cc2)cc1`, the z-score is 0.713 in assay [1]; -0.996 (inactive) in assay [2]; -2.71 (inactive) in [3]; 0.801 (inactive) in [5]; -0.539 (inactive) in [6]; 1.62 (inactive) in [7]. For the same compound, the z-score in assay [8] was 1.78 (inactive); in assay [9], -0.648. Also, the composite z-score is -0.489 (inactive) in assay [4] and -0.0272 in assay [10].
